# Laboratory results: PubChem BioAssay
# For part of these data: Entries with a potency or affinity are not part of this list. Calls of active or inactive are those of the source.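 How the source made its calls, unless noted: active means fitted half-maximal concentration within the tested range, moderate curve steepness, significant signal drop, and little compound fluorescence or bead-linkage interference; inactive means the rest.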
# Experiments:
# [1] = molecular target: Cell division control protein 42 homolog (Homo sapiens) (UniProt P60953); test: activated mutant Cdc42 GTP-binding inhibitors, dose response, biochemical, multiplex bead flow cytometry, Bodipy-FL-GTP (AID 1333;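 active means fitted half-maximal concentration within the tested dose range, moderate curve steepness, a statistically real signal drop, and little compound fluorescence or tag-binding interference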)
# Sequence of Cell division control protein 42 homolog (Homo sapiens) (P60953 whole entry, looked up): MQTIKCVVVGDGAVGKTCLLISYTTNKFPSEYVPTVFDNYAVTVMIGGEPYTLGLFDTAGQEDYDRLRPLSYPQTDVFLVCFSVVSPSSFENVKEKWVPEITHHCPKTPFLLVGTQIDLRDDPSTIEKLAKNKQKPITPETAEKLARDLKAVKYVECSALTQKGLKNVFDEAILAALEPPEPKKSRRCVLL
# [2] = molecular target: Cell division control protein 42 homolog (Homo sapiens) (UniProt P60953); test: wildtype Cdc42 GTP-binding inhibitors, dose response, biochemical, multiplex bead flow cytometry, Bodipy-FL-GTP (AID 1334); details: bead-based flow cytometry, Bodipy-FL-GTP binding to GST-Cdc42; at 100 µM (top of the series) unless noted
# [3] = molecular target: GTPase HRas (Homo sapiens) (UniProt P01112); test: inhibitors of GTP binding to wildtype Ras, dose response, biochemical, multiplex bead flow cytometry (AID 1335;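 active means fitted half-maximal concentration within 10 nM to 100 µM, steepness 0.5 to 2, significant signal drop, low assay interference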); details: bead-based flow cytometry, Bodipy-GTP binding to GST-Ras; at 100 µM (top of the series) unless noted
# Sequence of GTPase HRas (Homo sapiens) (P01112 whole entry, looked up): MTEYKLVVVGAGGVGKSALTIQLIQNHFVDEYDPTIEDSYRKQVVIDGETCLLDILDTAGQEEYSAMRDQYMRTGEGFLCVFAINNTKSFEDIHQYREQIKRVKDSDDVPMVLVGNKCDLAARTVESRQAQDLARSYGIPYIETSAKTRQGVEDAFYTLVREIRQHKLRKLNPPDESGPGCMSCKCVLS
# [4] = tested on: Ras-related protein Rab-7a (dog), GTP binding; test: Rab7 GTP binding inhibitors, potency, dose response, biochemical, wildtype, multiplex bead flow cytometry (AID 1336; call rule not given here)
# [5] = molecular target: Ras-related C3 botulinum toxin substrate 1 (Homo sapiens) (UniProt P63000); test: wildtype Rac1 GTP binding inhibitors, dose response, biochemical, multiplex bead flow cytometry (AID 1340;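 active means dose curve with midpoint inside tested range, moderate steepness, plateau gap beyond fit error, low compound glow and bead-link interference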); details: GST-Rac1 beads, Bodipy-FL-GTP binding; at 100 µM (top of the series) unless noted
# [6] = molecular target: GTPase HRas (Homo sapiens) (UniProt P01112); test: activated Ras mutant GTP binding inhibitors, dose response, biochemical, multiplex bead flow cytometry (AID 1341;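 active means dose-response curve with midpoint inside the tested range, moderate steepness, significant amplitude and little compound fluorescence or bead-attachment interference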;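 further: GST-tagged constitutively activated Ras mutant immobilized on beads and multiplexed with other GTPases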)
SMILES,outcome [1],"fluorescence, percent of control (lower = inhibition) [2]","GTP binding, percent of control [3]",outcome [4],"GTP binding signal, raw median fluorescence (lower = inhibition) (MCF (arbitrary fluorescence units)) [5]",outcome [6]
Cc1ccc(NCc2sc(C(=O)O)cc2C)cc1,inactive,63%,86.6%,inactive,35.4,inactive
CC(Sc1nnc(NC2CCCCC2)s1)C(=O)Nc1ccc2c(c1)C(=O)c1ccccc1C2=O (configuration not stated),inactive,49.1%,61.4%,inactive,161,inactive
COc1cc2[nH]c(=S)nc(NCc3cccs3)c2cc1OC,inactive,29.5%,67.6%,inactive,161,inactive
COc1cccc2c1c(C(=O)O)cn2CCOc1ccccc1C,inactive,58.5%,212%,inactive,55.1,inactive
Cn1cccc1/C=C1\SC(=S)N(NC(=O)c2ccccc2Cl)C1=O,inactive,24.6%,62.8%,inactive,178,inactive
CCCCCCOc1ccc(C#CC(=O)c2ccc([N+](=O)[O-])cc2)cc1,inactive,54.3%,199%,inactive,56.6,inactive
Cc1cc(C(=O)CN2C(=O)C(=O)N(Cc3ccccc3)C2=O)c(C)n1-c1ccccc1F,inactive,34.9%,81.4%,inactive,260,inactive
Cc1ccc(-c2noc(CN3C(C)CCCC3C)n2)cc1 (configuration not stated),inactive,51.1%,62.9%,inactive,216,inactive
Cc1ccc(OCc2ccc(C(=O)Nc3nc4ccccc4n3Cc3ccccc3)o2)c([N+](=O)[O-])c1,inactive,48.5%,60.3%,inactive,193,inactive
O=S1(=O)N=C(N(CCO)/N=C/c2ccccc2)c2ccccc21,inactive,31.3%,63.2%,inactive,139,inactive
COc1ccc(-c2cc(C(F)(F)F)n3nc(C(=O)O)cc3n2)cc1OC,inactive,30.7%,67.7%,inactive,140,inactive
COc1ccc2c(C)cc3nncn3c2c1,inactive,51.4%,92.8%,inactive,202,inactive
Nc1nonc1-c1nc2ccccc2n1CC(=O)N/N=C/c1ccc(-c2ccccc2C(=O)O)o1,inactive,30.6%,68.4%,inactive,133,inactive
Cc1ccc(C(=O)c2ccccc2C(=O)O)cc1,inactive,67.4%,89.9%,inactive,38.5,inactive
Cc1cc(C)n2nc(SCCOc3ccccc3)nc2n1,inactive,31.1%,71.1%,inactive,183,inactive
CCOC(=O)c1cc2c(N)c(C(=O)c3ccc(Br)cc3)sc2[nH]c1=O,inactive,29%,69.1%,inactive,145,inactive
Cc1cccc(/C=N/N(CCO)C2=NS(=O)(=O)c3ccccc32)c1,inactive,28.3%,67.6%,inactive,139,inactive
COc1ccc(OCc2ccccc2Br)c(C(=O)O)c1,inactive,53%,217%,inactive,49.3,inactive
CCCCCCCCCCCCCCCC(=O)Nc1cccc(C#CC(=O)c2ccc([N+](=O)[O-])cc2)c1,inactive,66%,186%,inactive,134,inactive
CC(C)(C)C(=O)OCC1OC(n2cnc(C(N)=O)n2)C(O)C1O (configuration not stated),inactive,35.8%,81.6%,inactive,266,inactive
CCOC(=O)Cn1nnnc1C(CC)N(Cc1cccs1)Cc1cc2ccc(OC)cc2[nH]c1=O (configuration not stated),inactive,97.8%,173%,inactive,194,inactive
COc1ccc(Nc2nc(-c3c(C)nc4ncccn34)cs2)cc1,inactive,29%,66%,inactive,140,inactive
Cc1cc(/C=c2\sc3nc4ccccc4n3c2=O)c(C)n1-c1ccc(C(=O)O)cc1,inactive,18.4%,70.1%,inactive,204,inactive
COc1ccc(/C=C2\SC(=S)N(CCCC(=O)NNC(=O)c3ccccc3O)C2=O)cc1,inactive,32.8%,73.5%,inactive,203,inactive
O=C(O)C1=C[C@H](c2ccc(Br)cc2)C[C@H](OCc2ccc(CO)cc2)O1,inactive,30.3%,82.5%,inactive,230,inactive
CN(/N=C/c1ccc(Br)o1)C1=NS(=O)(=O)c2ccccc21,inactive,32.2%,69.7%,inactive,185,inactive
Cc1cc(/C=C2\SC(=S)N(Cc3ccco3)C2=O)c(C)n1-c1cccnc1,inactive,137%,95.2%,inactive,209,inactive
